# Screening results as filed in PubChem BioAssay.
# Most compounds without a hit are left out; they make up all but 2.3% or so of the library.
# Nrf2 block: inhibitors of Nrf2 signaling. A549 ARE-Fluc reporter, luciferase luminescence, 18-24 h. hit rate 2.1% among 360,000. Potency, µM (series often up to 46 µM), without a hit: at the top dose activity change, negative = inhibition, hits mostly inhibitors; note: % is set by controls: 0 for no effect and ±100 for the full control effect; nearly all actives have a fitted effect of over 60% in size
#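 Nrf2 activity is the BugLite luminescence, read 15 min after reagent at room temperature, following CellTiter-Fluor cytotoxicity readout (30 min, 37C). Compound titrations were applied for 18-24 h to 5000 A549 ARE_Fluc cells/well in 5% FBS OPTI-MEM.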
# Nrf2 ARE act: activates Nrf2 signaling | AREc32 ARE-luciferase reporter (MCF7-derived line), luminescence, 24 h | Potency, µM (series often up to 46.1 µM), inactives show top-dose activation, most hits filed as activators | hit rate 0.31% among 410,000; note: % of control where 0% means no effect; nearly all actives have a fitted effect of over 65% in size
#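 AREc32 cells carrying an ARE-driven firefly luciferase, 1000 cells/well in OPTI-MEM with 5% FBS, dosed after overnight attachment and incubated 24 hr at 37 deg C. Steady-Glo luminescence read after 30 min at RT.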
# A549 tox-1: A549 cytotoxicity, counter-screen for Nrf2 inhibitors; AID 504648; Potency, µM (top dose mostly 46 µM), for the others: top-dose activity change, negative = cytotoxicity, hits mostly inhibitors; hit rate 0.16% among 390,000; A549 ARE-Fluc cells, CellTiter-Fluor viability, 18-24 h; note: % is set by controls: 0 for no effect and ±100 for the full control effect
#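 A549 ARE_Fluc cells in 5% FBS OPTI-MEM were exposed to compounds in concentration-response for 18-24 h at 37 deg C. Viability was read by CellTiter-Fluor fluorescence (Ex 405/Em 525) after 30 min, before the luciferase read.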
# Rango-impB inh: inhibitors of Rango-importin beta complex formation | Q14974 | Rango CFP/YFP FRET sensor + importin beta, 45 min | Potency, µM (series often up to 92.2 µM), inactives show top-dose inhibition of complex formation | hit rate 0.031% among 340,000 | AID 540263; calls by dose curve;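 note: 0% = DMSO wells and 100% = buffer wells lacking importin beta; nearly all actives have a fitted effect of over 15% in size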
#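 Inhibition scored from the CFP 486 nm/YFP 530 nm FRET ratio 45 min after adding 0.125 microM importin beta to 50 nM Rango biosensor preincubated 5 min with compound (room temperature, PBS with DTT, Tween-20, BSA). No-importin wells as positive control.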
# Rango release inh: inhibitors of RanGTP-induced Rango-importin beta complex dissociation; Biochemical FRET Rango-importin beta, RanGTP-induced dissociation; Potency, µM (titrated, usually from 46.1 µM), without a hit: at the top dose activity change, negative = inhibition; hit rate 0.071% among 340,000; calls by dose curve; note: % of control where 0% means no effect; nearly all actives have a fitted effect of over 45% in size
#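 FRET read at 45 min, room temperature: inhibitors block the CFP/YFP signal rise when RanGTP (0.6 uM Ran, 2 mM GTP, 0.2 uM RCC1) frees Rango (0.1 uM) from importin beta (0.25 uM). Pre-read after 5 min compound exposure flags interference.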
# FLuc counter 3: blocks purified firefly luciferase in Nrf2 counterscreen; Potency, µM (highest dose often 57.5 µM), without a hit: at the highest dose activity change, negative = inhibition, hits mostly inhibitors; hit rate 4% among 1,400; shares compounds with Nrf2 block; purified firefly luciferase, luminescence inhibition; note: % is set by controls: 0 for no effect and ±100 for the full control effect; nearly all actives have a fitted effect of over 65% in size
# Target sequence (P08659 whole entry, looked up): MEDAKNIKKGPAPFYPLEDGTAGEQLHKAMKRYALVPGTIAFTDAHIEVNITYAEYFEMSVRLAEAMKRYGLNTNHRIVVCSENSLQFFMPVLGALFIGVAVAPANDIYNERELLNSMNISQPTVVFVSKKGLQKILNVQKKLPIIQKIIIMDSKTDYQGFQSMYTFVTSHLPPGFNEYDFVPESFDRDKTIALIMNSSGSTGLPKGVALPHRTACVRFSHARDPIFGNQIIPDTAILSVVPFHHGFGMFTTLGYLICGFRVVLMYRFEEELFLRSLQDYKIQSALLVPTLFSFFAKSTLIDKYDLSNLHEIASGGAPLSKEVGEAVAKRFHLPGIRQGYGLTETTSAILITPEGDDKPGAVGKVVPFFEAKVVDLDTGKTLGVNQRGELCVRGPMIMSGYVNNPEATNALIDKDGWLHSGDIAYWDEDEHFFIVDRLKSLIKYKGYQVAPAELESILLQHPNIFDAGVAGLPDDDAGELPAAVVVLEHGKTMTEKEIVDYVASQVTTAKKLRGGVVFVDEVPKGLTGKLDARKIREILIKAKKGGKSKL
# A549 tox-2: toxic to A549 ARE-Fluc cells in Nrf2 counterscreen. shares compounds with Nrf2 block. A549 ARE-Fluc cells, cytotoxicity counterscreen. Potency, µM (series often up to 46.1 µM), for inactives: at the highest dose activity change, negative = cytotoxicity, actives largely listed as inhibitors. hit rate 2% among 1,400. AID 720523;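 note: cells exposed to compounds for 18 to 24 hours; % is set by controls: 0 for no effect and ±100 for the full control effect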
# Nrf2 ARE inh: Nrf2 inhibition confirmed, A549 ARE-luciferase; AID 720524; hit rate 74% among 1,400; shares compounds with Nrf2 block; A549 ARE-firefly luciferase reporter, luminescence; Potency, µM (titrated, usually from 46.1 µM), for the others: top-dose activity change, negative = inhibition, most hits filed as inhibitors; note: % is set by controls: 0 for no effect and ±100 for the full control effect; nearly all actives have a fitted effect of over 65% in size
# * = called active by the depositor; ? = inconclusive; · = not tested or not shown. Unless noted, calls come from the whole dose curve; as a rule, active = well fitted curve in the direction sought with a large enough effect; inconclusive = small, poorly fitted or top-dose-only effect, or another doubt; inactive = no such curve, though single readings can be large; an effect the other way counts as inactive or inconclusive. Potency is the fitted concentration of half-maximal effect.
SMILES,Nrf2 block,Nrf2 ARE act,A549 tox-1,Rango-impB inh,Rango release inh,FLuc counter 3,A549 tox-2,Nrf2 ARE inh
CC1(C)c2[nH]c3ccccc3c2C[C@@H]2C(=O)N(Cc3ccccc3F)C(=O)N21,0%,6%,8%,?,?,·,·,·
NC(=O)c1cn(C2OC(CO)C(O)C2O)c2ncnc(N)c12 (stereo unspecified),0.46µM*,-2%,?,1%,12%,2%,?,0.82µM*
Cc1cc(=O)n2[nH]c(C)cc2n1,-12%,0%,3%,9%,32%,·,·,·
C[C@@H]1O[C@@H](O[C@@H]2C=C3CC[C@@H]4[C@@H](CC[C@]5(C)[C@H](c6ccc(=O)oc6)CC[C@@]45O)[C@@]3(C)CC2)[C@H](O)[C@H](O)[C@H]1O,·,·,·,·,·,2%,?,0.01µM*
C[C@]12CC[C@H]3C(CCC4(O)CC(O)CC[C@]34C=O)C1=CC[C@H]2c1ccc(=O)oc1 (stereo partly specified),?,-3%,-25%,1%,7%,·,·,·
CCCCCCCn1c(=O)c(C(=O)Nc2cnccn2)c(O)c2ccccc21,4.1µM*,8%,?,-4%,8%,1%,?,·
CCCCCn1c(=O)c(C(=O)Nc2cnccn2)c(O)c2ccccc21,4.6µM*,3%,?,-2%,-17%,1%,?,5.8µM*
c1ccc(CN2CCN(Cc3ccc4ccccc4c3)CC2)cc1,?,0%,3%,-1%,0%,·,·,·
C[C@H]1O[C@@H](O[C@H]2[C@@H](O)C[C@@H](O[C@H]3[C@@H](O)C[C@H](O[C@H]4CC[C@@]5(C)[C@H](CC[C@@H]6[C@@H]5CC[C@]5(C)[C@@H](C7=CC(=O)OC7)CC[C@]65O)C4)O[C@@H]3C)O[C@@H]2C)C[C@H](O)[C@@H]1O,·,·,·,·,·,1%,?,0.021µM*
C[C@]12CC[C@H](O)C[C@H]1CC[C@@H]1[C@@H]2CC[C@]2(C)[C@@H](C3=CC(=O)OC3)CC[C@]12O,0.26µM*,-2%,?,-3%,-4%,3%,?,0.21µM*
C[C@]12CC[C@H](O)C[C@H]1CC[C@@H]1[C@@H]2C[C@@H](O)[C@]2(C)[C@@H](C3=CC(=O)OC3)CC[C@]12O,0.46µM*,-3%,?,-2%,-7%,0%,?,0.46µM*
CCCCN1CCS(=O)(=O)N(Cc2ccccc2Br)CC(C(=O)OC)C1 (stereo unspecified),12%,?,-3%,0%,0%,·,·,·
CCCCCCn1c(=O)c(C(=O)Nc2ncccc2C)c(O)c2ccccc21,8.2µM*,3%,-23%,0%,-10%,0%,-14%,?
CC12CCC(O)CC1CCC1C2CCC2(C)C(C3=CC(=O)OC3)CCC12O (stereo unspecified),0.41µM*,-1%,?,0%,-6%,1%,?,0.26µM*
CCOc1ccc2nc(N3CCC(C(=O)Nc4ccc(Br)cc4F)CC3)sc2c1,?,-1%,2%,·,·,·,·,·
CC12CCC(O)CC1CCC1C2CCC2(C)C(C3=CC(=O)OC3)C(O)CC12O (stereo unspecified),1.8µM*,-1%,?,1%,8%,1%,?,·
COc1ccccc1CNC(=O)C(NS(=O)(=O)c1ccc2c(c1)oc(=O)n2C)C(C)C (stereo unspecified),8%,0%,2%,?,-19%,·,·,·
C[C@]12CC[C@H](O)C[C@H]1CCC1C2CC[C@]2(C)[C@@H](c3ccc(=O)oc3)C[C@H]3O[C@]132 (stereo partly specified),·,·,·,·,·,-2%,?,1.5µM*
CC[C@@]1(O)C(=O)OCc2c1cc1n(c2=O)Cc2cc3c(N)cccc3nc2-1,0.65µM*,-3%,?,3%,-1%,-9%,?,0.26µM*
COc1ccc(Nc2c(-c3cc(Br)ccc3O)nc3ncccn23)cc1OC,?,11%,-18%,·,·,·,·,·
O=C(Nc1ccc(OC(=O)N2CCCC2)cc1)N1CCOCC1,5%,0%,3%,6%,1%,·,·,·
C#CC1(O)CCC2C3CCC4=C/C(=N/OCC(=O)NCC(=O)NC(C(=O)O)C(C)C)CC[C@]4(C)C3CC[C@@]21C (stereo partly specified),2.1µM*,2%,3%,-5%,-17%,1%,-6%,6.5µM*
COc1ccc(N2CCN(CCCN)CC2)cc1,-6%,0%,-3%,0%,21%,·,·,·
O=C(Nc1ccc(OC(=O)N2CCCCC2)cc1)N1CCOCC1,9.2µM*,-3%,-3%,-3%,-15%,-10%,-5%,5.2µM*
CCCc1cc(N2CCN(c3cccc(C)c3C)CC2)n2cnnc2n1,?,1%,-1%,·,·,·,·,·
Nc1c(C(=O)Nc2ccc(OC(F)(F)F)cc2)sc2nc3c(cc12)N1CCC3CC1,6.5µM*,1%,-13%,·,·,-2%,-15%,·
CCCCCn1c(=O)c(C(=O)Nc2cc(C)ccn2)c(O)c2ccccc21,3%,0%,-1%,-4%,-6%,·,·,·
CC12CC[C@H]3[C@@H](CCC4(O)C[C@H](O)CCC34/C=N/NC(=O)c3ccccc3[N+](=O)[O-])C1(O)CCC2C1=CC(=O)OC1 (stereo partly specified),4.6µM*,0%,?,0%,-8%,0%,?,7.3µM*
CC(=O)OC1CC(OC2C(O)CC(OC3C(O)CC(OC4CCC5(C)C(CCC6C5CC(O)C5(C)C(C7=CC(=O)OC7)CCC65O)C4)OC3C)OC2C)OC(C)C1OC1OC(CO)C(O)C(O)C1O (stereo unspecified),0.13µM*,-3%,?,1%,-6%,1%,?,0.16µM*
COc1cc(CN2CCN(c3cc(C)ccc3C)CC2)ccc1O,10%,22%,-2%,-1%,9%,·,·,·
